# Experimental data: PubChem BioAssay (NCI)
# Compounds without any hit were thinned out: in the full panel of roughly 79,000, 15% have a hit. A number with no mark means an inactive call. Calls of active or inactive are those of the source. Cut-off read from the data, not from the text of the source: active = growth inhibition above about 70%; inactive = the rest.
# Columns and labels:
# [1] = NCI Yeast Anticancer Drug Screen. Data for the rad50EPP+ strain (AID 151);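 note: 0% = growth of vehicle-treated control cultures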; settings: S. cerevisiae rad50 mutant strain, stronger effect = higher value
# Procedure, shortened: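 Vehicle-normalised growth inhibition; rad50EPP+ yeast strain, altered in DNA damage repair, compound-treated.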
# [2] = NCI Yeast Anticancer Drug Screen. Data for the mgt1 strain (AID 153); settings: S. cerevisiae mgt1 mutant growth inhibition, stronger effect = higher value
# Procedure, shortened: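 Vehicle-normalized growth inhibition is determined in mgt1 yeast, a strain selected for a defined alteration in DNA repair or cell cycle control.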
# [3] = NCI Yeast Anticancer Drug Screen. Data for the rad50 strain (AID 155);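 note: 0% = growth of vehicle-only cultures of the same strain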; settings: S. cerevisiae rad50 strain growth inhibition, stronger effect = higher value
# Procedure, shortened: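 Relative growth inhibition (compound vs vehicle) was measured in yeast with a defined repair-gene alteration.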
# [4] = NCI Yeast Anticancer Drug Screen. Data for the mec2-1 strain (AID 157); settings: S. cerevisiae mec2-1 strain, stronger effect = higher value
# Procedure, shortened: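 Mutant yeast (mec2-1) grown with compound; growth inhibition relative to vehicle control reported.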
# [5] = NCI Yeast Anticancer Drug Screen. Data for the rad14 strain (AID 159);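 note: 0% = growth of vehicle-treated control cultures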; settings: S. cerevisiae rad14 strain growth inhibition, stronger effect = higher value
# Procedure, shortened: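 Screen for anticancer potential: a yeast strain altered in DNA damage repair is grown with compound, and reduced growth is quantified against vehicle controls.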
# [6] = NCI Yeast Anticancer Drug Screen. Data for the sgs1 mgt1 strain (AID 161);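 note: 0% = growth of cultures given vehicle only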; settings: S. cerevisiae sgs1 mgt1 strain, stronger effect = higher value
# Procedure, shortened: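 Yeast cells carrying a defined DNA-repair defect were exposed to test compounds. Growth inhibition was measured relative to vehicle-treated controls.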
# [7] = NCI Yeast Anticancer Drug Screen. Data for the CLN2oe strain (AID 163);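 note: 0% = growth of vehicle-only control cultures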; settings: S. cerevisiae CLN2oe strain, stronger effect = higher value
# Procedure, shortened: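 Compounds are applied to yeast harbouring a defined cell-cycle control change; reduced growth compared with vehicle-treated controls gives the value.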
# [8] = NCI Yeast Anticancer Drug Screen. Data for the cln2 rad14 strain (AID 165);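 note: 0% = growth equal to vehicle treated cultures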; settings: S. cerevisiae cln2 rad14 strain, stronger effect = higher value
# Procedure, shortened: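 Readout is yeast growth inhibition versus vehicle-treated controls, using a strain with cln2 and rad14 alterations exposed to compound.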
# [9] = NCI Yeast Anticancer Drug Screen. Data for the bub3 strain (AID 167); settings: S. cerevisiae bub3 mutant strain, stronger effect = higher value
# Procedure, shortened: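 Screening used yeast with an engineered genetic alteration affecting cell cycle control. Compound-exposed cultures were compared with vehicle cultures, and reduced growth was taken as inhibition.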
# [10] = NCI Yeast Anticancer Drug Screen. Data for the wt2 strain (AID 169);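 note: 0% = growth of vehicle-treated yeast cultures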; settings: S. cerevisiae wt2 strain growth inhibition, stronger effect = higher value
# Procedure, shortened: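 Against vehicle-treated controls, the growth of yeast exposed to each compound was compared, and the inhibition was recorded.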
# [11] = NCI Yeast Anticancer Drug Screen. Data for the mlh1 strain (AID 171);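 note: 0% = growth of vehicle-treated control cultures of the same strain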; settings: S. cerevisiae mlh1 strain growth inhibition, stronger effect = higher value
# Procedure, shortened: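 Measured: yeast growth. Reference: vehicle-treated controls. Organism: strain with a defined alteration affecting DNA damage repair or cell cycle control, treated with compound.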
# [12] = NCI Yeast Anticancer Drug Screen. Data for the sgs1 strain (AID 173);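 note: 0% = growth of vehicle-only control cultures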; settings: S. cerevisiae sgs1 mutant, stronger effect = higher value
# Procedure, shortened: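 Each compound was added to cultures of the altered yeast strain. Growth was recorded, and inhibition was derived by comparison with vehicle controls.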
# [13] = NCI Yeast Anticancer Drug Screen. Data for the mlh1 rad18 strain (AID 175); settings: S. cerevisiae mlh1 rad18 strain growth inhibition, stronger effect = higher value
# Procedure, shortened: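 Genetically defined yeast (DNA repair-deficient) exposed to compounds; growth inhibition determined relative to vehicle.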
# [14] = NCI Yeast Anticancer Drug Screen. Data for the rad18 strain (AID 177); settings: S. cerevisiae rad18 mutant growth inhibition, stronger effect = higher value
# Procedure, shortened: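 Vehicle-treated cultures served as the baseline for scoring compound-induced growth inhibition in DNA-repair-mutant yeast.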
# [15] = NCI Yeast Anticancer Drug Screen. Data for the wt1 strain (AID 149);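 note: 0% = growth of vehicle-treated wt1 cultures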; settings: S. cerevisiae wt1 strain (SPY 50644) growth inhibition, stronger effect = higher value
# Procedure, shortened: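 Using yeast strain wt1, compound-induced growth inhibition was determined against vehicle-treated cultures.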
# [16] = at 5.0 µM (retest, dose inferred, filed as 0.5)
# [17] = at 50.0 µM (retest, dose inferred, filed as 5.0)
smiles,measurement,setting,value
CCOC(=O)[C@H]1Nc2ccccc2C2c3ccccc3CC21 (stereo partly drawn),growth inhibition,[1]; at 1.2 µM,6%
same,growth inhibition,[1]; at 3.7 µM,0%
same,growth inhibition,[1]; at 11.0 µM,14%
same,growth inhibition,[1]; at 33.0 µM,31%
same,growth inhibition,[1]; at 100.0 µM,14%
same,growth inhibition,[2]; at 1.2 µM,-4%
same,growth inhibition,[2]; at 3.7 µM,10%
same,growth inhibition,[2]; at 11.0 µM,53%
same,growth inhibition,[2]; at 33.0 µM,64%
same,growth inhibition,[2]; at 100.0 µM,65%
same,growth inhibition,[3]; at 1.2 µM,-6%
same,growth inhibition,[3]; at 3.7 µM,-9%
same,growth inhibition,[3]; [16],15%
same,growth inhibition,[3]; at 11.0 µM,-4%
same,growth inhibition,[3]; at 33.0 µM,27%
same,growth inhibition,[3]; [17],91% (active)
same,growth inhibition,[3]; at 50.0 µM,84.6% (active)
same,growth inhibition,[3]; at 100.0 µM,55%
same,growth inhibition,[4]; at 1.2 µM,-23%
same,growth inhibition,[4]; at 3.7 µM,-12%
same,growth inhibition,[4]; [16],-10%
same,growth inhibition,[4]; at 11.0 µM,21%
same,growth inhibition,[4]; at 33.0 µM,53%
same,growth inhibition,[4]; [17],20%
same,growth inhibition,[4]; at 50.0 µM,91.3% (active)
same,growth inhibition,[4]; at 100.0 µM,65%
same,growth inhibition,[5]; at 1.2 µM,-13%
same,growth inhibition,[5]; at 3.7 µM,-16%
same,growth inhibition,[5]; at 11.0 µM,1%
same,growth inhibition,[5]; at 33.0 µM,22%
same,growth inhibition,[5]; at 100.0 µM,50%
same,growth inhibition,[6]; [16],25%
same,growth inhibition,[6]; [17],83% (active)
same,growth inhibition,[6]; at 50.0 µM,91.4% (active)
same,growth inhibition,[7]; at 1.2 µM,5%
same,growth inhibition,[7]; at 3.7 µM,-1%
same,growth inhibition,[7]; at 11.0 µM,11%
same,growth inhibition,[7]; at 33.0 µM,30%
same,growth inhibition,[7]; at 100.0 µM,23%
same,growth inhibition,[8]; [16],13%
same,growth inhibition,[8]; [17],73% (active)
same,growth inhibition,[8]; at 50.0 µM,90.9% (active)
same,growth inhibition,[9]; at 1.2 µM,-4%
same,growth inhibition,[9]; at 3.7 µM,11%
same,growth inhibition,[9]; [16],-6%
same,growth inhibition,[9]; at 11.0 µM,23%
same,growth inhibition,[9]; at 33.0 µM,79% (active)
same,growth inhibition,[9]; [17],75% (active)
same,growth inhibition,[9]; at 50.0 µM,90.5% (active)
same,growth inhibition,[9]; at 100.0 µM,81% (active)
same,growth inhibition,[10]; at 1.2 µM,-31%
same,growth inhibition,[10]; at 3.7 µM,-25%
same,growth inhibition,[10]; at 11.0 µM,21%
same,growth inhibition,[10]; at 33.0 µM,44%
same,growth inhibition,[10]; at 100.0 µM,48%
same,growth inhibition,[11]; at 1.2 µM,-3%
same,growth inhibition,[11]; at 3.7 µM,28%
same,growth inhibition,[11]; at 11.0 µM,52%
same,growth inhibition,[11]; at 33.0 µM,70% (active)
same,growth inhibition,[11]; at 100.0 µM,60%
same,growth inhibition,[12]; at 1.2 µM,-6%
same,growth inhibition,[12]; at 3.7 µM,4%
same,growth inhibition,[12]; at 11.0 µM,41%
same,growth inhibition,[12]; at 33.0 µM,64%
same,growth inhibition,[12]; at 100.0 µM,72% (active)
same,growth inhibition,[13]; [16],8%
same,growth inhibition,[13]; [17],94% (active)
same,growth inhibition,[13]; at 50.0 µM,87.8% (active)
same,growth inhibition,[14]; at 1.2 µM,-31%
same,growth inhibition,[14]; at 3.7 µM,-36%
same,growth inhibition,[14]; at 11.0 µM,17%
same,growth inhibition,[14]; at 33.0 µM,64%
same,growth inhibition,[14]; at 100.0 µM,74% (active)
O=C1OC(=O)C2CCCC3CCCC1C32 (stereo not drawn),growth inhibition,[15]; at 1.2 µM,7%
same,growth inhibition,[15]; at 3.7 µM,51%
same,growth inhibition,[15]; at 11.0 µM,83% (active)
same,growth inhibition,[15]; at 33.0 µM,90% (active)
same,growth inhibition,[15]; at 100.0 µM,97% (active)
same,growth inhibition,[1]; at 1.2 µM,42%
same,growth inhibition,[1]; at 3.7 µM,54%
same,growth inhibition,[1]; at 11.0 µM,75% (active)
same,growth inhibition,[1]; at 33.0 µM,90% (active)
same,growth inhibition,[1]; at 100.0 µM,95% (active)
same,growth inhibition,[2]; at 1.2 µM,34%
same,growth inhibition,[2]; at 3.7 µM,48%
same,growth inhibition,[2]; at 11.0 µM,82% (active)
same,growth inhibition,[2]; at 33.0 µM,87% (active)
same,growth inhibition,[2]; at 100.0 µM,96% (active)
same,growth inhibition,[3]; at 1.2 µM,17%
same,growth inhibition,[3]; at 3.7 µM,68%
same,growth inhibition,[3]; [16],-10%
same,growth inhibition,[3]; at 11.0 µM,93% (active)
same,growth inhibition,[3]; at 33.0 µM,96% (active)
same,growth inhibition,[3]; [17],97% (active)
same,growth inhibition,[3]; at 50.0 µM,39%
same,growth inhibition,[3]; at 100.0 µM,96% (active)
same,growth inhibition,[4]; at 1.2 µM,39%
same,growth inhibition,[4]; at 3.7 µM,33%
same,growth inhibition,[4]; [16],-8%
same,growth inhibition,[4]; at 11.0 µM,71% (active)
same,growth inhibition,[4]; at 33.0 µM,95% (active)
same,growth inhibition,[4]; [17],99% (active)
same,growth inhibition,[4]; at 50.0 µM,36.8%
same,growth inhibition,[4]; at 100.0 µM,97% (active)
same,growth inhibition,[5]; at 1.2 µM,17%
same,growth inhibition,[5]; at 3.7 µM,28%
same,growth inhibition,[5]; at 11.0 µM,47%
same,growth inhibition,[5]; at 33.0 µM,87% (active)
same,growth inhibition,[5]; at 100.0 µM,94% (active)
same,growth inhibition,[6]; [16],-21%
same,growth inhibition,[6]; [17],10%
same,growth inhibition,[6]; at 50.0 µM,55.1%
same,growth inhibition,[7]; at 1.2 µM,40%
same,growth inhibition,[7]; at 3.7 µM,71% (active)
same,growth inhibition,[7]; at 11.0 µM,95% (active)
same,growth inhibition,[7]; at 33.0 µM,97% (active)
same,growth inhibition,[7]; at 100.0 µM,96% (active)
same,growth inhibition,[8]; [16],15%
same,growth inhibition,[8]; [17],98% (active)
same,growth inhibition,[8]; at 50.0 µM,20.8%
same,growth inhibition,[10]; at 1.2 µM,36%
same,growth inhibition,[10]; at 3.7 µM,62%
same,growth inhibition,[10]; at 11.0 µM,80% (active)
same,growth inhibition,[10]; at 33.0 µM,89% (active)
same,growth inhibition,[10]; at 100.0 µM,96% (active)
same,growth inhibition,[11]; at 1.2 µM,44%
same,growth inhibition,[11]; at 3.7 µM,64%
same,growth inhibition,[11]; at 11.0 µM,93% (active)
same,growth inhibition,[11]; at 33.0 µM,96% (active)
same,growth inhibition,[11]; at 100.0 µM,97% (active)
same,growth inhibition,[12]; at 1.2 µM,26%
same,growth inhibition,[12]; at 3.7 µM,78% (active)
same,growth inhibition,[12]; at 11.0 µM,93% (active)
same,growth inhibition,[12]; at 33.0 µM,94% (active)
same,growth inhibition,[12]; at 100.0 µM,98% (active)
same,growth inhibition,[13]; [16],31%
same,growth inhibition,[13]; [17],98% (active)
same,growth inhibition,[13]; at 50.0 µM,26.9%
same,growth inhibition,[14]; at 1.2 µM,25%
same,growth inhibition,[14]; at 3.7 µM,67%
same,growth inhibition,[14]; at 11.0 µM,94% (active)
same,growth inhibition,[14]; at 33.0 µM,94% (active)
same,growth inhibition,[14]; at 100.0 µM,97% (active)
CC(C)/C(Cl)=N\OC(=O)Nc1ccccc1F,growth inhibition,[15]; at 1.2 µM,1%
same,growth inhibition,[15]; at 3.7 µM,4%
same,growth inhibition,[15]; at 11.0 µM,9%
same,growth inhibition,[15]; at 33.0 µM,17%
same,growth inhibition,[15]; at 100.0 µM,18%
same,growth inhibition,[1]; at 1.2 µM,18%
same,growth inhibition,[1]; at 3.7 µM,28%
same,growth inhibition,[1]; at 11.0 µM,46%
same,growth inhibition,[1]; at 33.0 µM,59%
same,growth inhibition,[1]; at 100.0 µM,46%
same,growth inhibition,[2]; at 1.2 µM,0%
same,growth inhibition,[2]; at 3.7 µM,6%
same,growth inhibition,[2]; at 11.0 µM,21%
same,growth inhibition,[2]; at 33.0 µM,23%
same,growth inhibition,[2]; at 100.0 µM,21%
same,growth inhibition,[3]; at 1.2 µM,9%
same,growth inhibition,[3]; at 3.7 µM,17%
same,growth inhibition,[3]; [16],2%
same,growth inhibition,[3]; at 11.0 µM,21%
same,growth inhibition,[3]; at 33.0 µM,43%
same,growth inhibition,[3]; [17],85% (active)
same,growth inhibition,[3]; at 50.0 µM,-7.75%
same,growth inhibition,[3]; at 100.0 µM,40%
same,growth inhibition,[4]; at 1.2 µM,11%
same,growth inhibition,[4]; at 3.7 µM,17%
same,growth inhibition,[4]; [16],-1%
same,growth inhibition,[4]; at 11.0 µM,23%
same,growth inhibition,[4]; at 33.0 µM,31%
same,growth inhibition,[4]; [17],86% (active)
same,growth inhibition,[4]; at 50.0 µM,76% (active)
